Experimental data: ChEMBL document CHEMBL3433997, “St. Jude Leishmania screening dataset” (2016)

target: Hexose transporter 1 (Plasmodium falciparum) (UniProt O97467); assay: ST_JUDE_LEISH: Cytotoxicity at 2uM final concentration against transgenic Leishmania Mexicana promastigotes LmPfHT that are glucose transport deficient and complemented with the Plasmodium falciparum hexose transporter. Activity is measured by DNA content using SYBR green in vitro; assay type: functional

| Compound | inhibition [%] |
| --- | --- |
| CN1CCN(c2ccnc3ccc(NC(=O)Nc4ccc5c(c4)CCCC5=O)cc23)CC1 | 1.11 |
| Cc1cc(C=C2SC(=Nc3ccccc3)N(C3CCCC3)C2=O)c(C)n1-c1ccc(Cl)cc1 | 0.85 |
| N=C(N)c1ccc2[nH]c(SCc3ccccc3)nc2c1 | 1.38 |
| COc1ccc(Cn2c(Nc3cccc(C(F)(F)F)c3)nc3cc(C(=O)NCCN4CCCC4)cnc32)cc1Cl | 12.9 |
| CC(C)Oc1cccc(-c2ccc(C(=O)NCC3CCCN(Cc4cccc(C(F)(F)F)c4)C3)s2)c1 (stereo not given) | -1.35 |
| CCC(C)(C)n1c(C)cc2c3c(N)nc(N)nc3ccc21 | 77.2 |
| C=CCOC(=O)N1CCC(CNCc2ccc(-c3ccc(-c4nc5cc(C(F)(F)F)ccc5[nH]4)cc3)cc2)C1 (stereo not given) | -0.38 |
| O=C(Nc1ccc2nccc(N3CCN4CCC[C@H]4C3)c2c1)c1ccc(Cl)c(Cl)c1 | 1.72 |
| NC1=NC(c2ccccc2)(c2ccccc2)C(=O)N1CC1CCC1 | 2.21 |
| CCCCCN(C(=O)Nc1cc(C(F)(F)F)cc(C(F)(F)F)c1)C(C)c1nc2ccccc2c(=O)n1CC (stereo not given) | 1.02 |
| Cc1[nH]cc(Br)c(=O)c1-c1ccc(Oc2ccc(OC(F)(F)F)cc2)cc1 | 4.74 |
| COc1cc(C=NNc2cc(C)nc3c(OC)cccc23)cc(OC)c1OC | 3.3 |
| COc1ccc(C(=O)N2CCC3(CC2)C(=O)N(CC(=O)NCC2CCCCC2)CN3c2ccccc2)cc1 | 4.58 |
| CS(=O)(=O)CCNCc1cccc(-c2cc3c(Nc4ccc(OCc5ccccc5)cc4)ncnc3cn2)c1 | 10.7 |
| Cc1onc(-c2ccc(Cl)cc2)c1-c1ccnn1S(=O)(=O)c1ccc(Cl)cc1 | 4.29 |
| O=C(NCCN1CCCCC1)c1ccc(Nc2nccc(Nc3ccc(Oc4ccccc4)cc3)n2)cc1 | 8.31 |
| COc1ccc(C(=O)CCC(=O)N(Cc2ccc(-c3ccc(CNCc4cccnc4)cn3)cc2)C2CCN(Cc3ccccc3)CC2)cc1F | 1.26 |
| COc1ccc2nccc(NCC3(O)CCC(NCc4cc5c(cn4)OCCO5)CC3)c2n1 (stereo not given) | -1.9 |
| CC(C)(CNCc1cc(Cl)cc(Cl)c1)c1nc(-c2ccnc(N)n2)c(-c2ccc(Cl)c(O)c2)[nH]1 | 0.95 |
| Cc1cc(C)cc(-n2c(C)cc(/C=C3\SC(=Nc4ccc(Cl)cc4)NC3=O)c2C)c1 | 7.1 |

| Compound | inhibition [%] |
| --- | --- |
| COC(=O)c1cc(NC(=O)Nc2ccc(Cn3ncc(N4CCCNCC4)c(Cl)c3=O)cc2)cc(C(=O)OC)c1 | 1.45 |
| CCOc1c(CNCCCNc2cc(O)c3ccccc3n2)cc(Br)cc1OC | 4.37 |
| CCC(C)CC(=O)Nc1ccc(OC)c(S(=O)(=O)N[C@@H]2CCN(C#N)C2)c1 (stereo not given in full) | -0.4 |
| CCN1CCN(c2cc(C)c3cc(NC(=O)c4cccc(Cl)c4)ccc3n2)CC1 | 9.24 |
| C[C@H](Cc1ccc(OCCCCCOc2ccc(C[C@@H](C)NC[C@H](O)c3cccc(Cl)c3)cc2)cc1)NC[C@H](O)c1cccc(Cl)c1 | 104 |
| CC(C)c1ccc(NC(=O)c2ccc(CN3CCCN(Cc4cccc(O)c4)CC3)cc2)cc1 | 4.76 |
| CCCCC1=CC2C(=O)C(C(=O)OC)=CN=C2C=C1OCc1ccccc1 (stereo not given) | -2.57 |
| c1cc(CNCCc2ccncc2)cc(-c2ccc(-c3nc4ccccc4[nH]3)s2)c1 | -0.86 |
| OC1(c2ccccc2)CCN(Cc2cccc(-c3c[nH]c4nc(NC5CCCC5)ncc34)c2)C1 (stereo not given) | 3.3 |
| N#Cc1ccc2c(c1)CN(CCCCNC(=O)c1ccc(-c3ccccc3)cc1)CC2 | 3.16 |
| CCCc1cc(C(=O)N[C@@H](Cc2ccccc2)[C@H](O)CNC(C)(C)c2cccc(OC)c2)c(F)c(N2CCCC2=O)c1 | 7.94 |
| Cc1cc(NCCC(=O)NCCOc2ccccc2)nc(NCc2ccccc2C)n1 | 0.58 |
| Cn1nc(-c2ccc(NC(=O)Nc3cc(C(F)(F)F)ccc3F)cc2)c2cnc(NCCCCN3CCCC3)nc21 | 4.39 |
| OC(CNCc1ccccc1)c1cc(OCc2ccccc2)cc(OCc2ccccc2)c1 (stereo not given) | -1.19 |
| N#Cc1cc(C(=O)c2cc(Cl)ccc2O)cn(-c2cc(Cl)cc(Cl)c2)c1=O | 3.14 |
| NC1=NC(CCc2ccccc2)N(c2ccccc2)C(N)=N1 (stereo not given) | 9.38 |
| O=C(Nc1cccc(CN2CCN(C(=O)c3cccc(F)c3)CC2)c1)c1ccco1 | 2.31 |
| O=C(Nc1ccc2ccccc2c1)N(CCCn1ccnc1)Cc1csc(-c2ccc(CNCc3ccccc3)cc2)n1 | 0.41 |
| COc1cc2nc(N3CCC(CNC(=O)c4cc5ccccc5s4)CC3)nc(N)c2cc1OC | 11 |
| O=C(Nc1ccc(I)cc1)Nc1ccc(Cn2ncc(N3CCCNCC3)c(Cl)c2=O)cc1 | -3.01 |

target: Glucose transporter (Leishmania mexicana) (UniProt O61059); assay: ST_JUDE_LEISH: Cytotoxicity at 2uM final concentration against transgenic Leishmania Mexicana promastigotes LmGT2 that are glucose transport deficient and complemented with the L. Mexicana glucose transporter 2. Activity is measured by DNA content using SYBR green in vitro; assay type: functional

| Compound | inhibition [%] |
| --- | --- |
| CN1CCN(c2ccnc3ccc(NC(=O)Nc4ccc5c(c4)CCCC5=O)cc23)CC1 | 1.66 |
| Cc1cc(C=C2SC(=Nc3ccccc3)N(C3CCCC3)C2=O)c(C)n1-c1ccc(Cl)cc1 | 1.29 |
| N=C(N)c1ccc2[nH]c(SCc3ccccc3)nc2c1 | 0.24 |
| COc1ccc(Cn2c(Nc3cccc(C(F)(F)F)c3)nc3cc(C(=O)NCCN4CCCC4)cnc32)cc1Cl | 15.6 |
| CC(C)Oc1cccc(-c2ccc(C(=O)NCC3CCCN(Cc4cccc(C(F)(F)F)c4)C3)s2)c1 (stereo not given) | -3 |
| CCC(C)(C)n1c(C)cc2c3c(N)nc(N)nc3ccc21 | 63.6 |
| C=CCOC(=O)N1CCC(CNCc2ccc(-c3ccc(-c4nc5cc(C(F)(F)F)ccc5[nH]4)cc3)cc2)C1 (stereo not given) | 1.41 |
| O=C(Nc1ccc2nccc(N3CCN4CCC[C@H]4C3)c2c1)c1ccc(Cl)c(Cl)c1 | -1.03 |
| NC1=NC(c2ccccc2)(c2ccccc2)C(=O)N1CC1CCC1 | 0.31 |
| CCCCCN(C(=O)Nc1cc(C(F)(F)F)cc(C(F)(F)F)c1)C(C)c1nc2ccccc2c(=O)n1CC (stereo not given) | 6.73 |
| Cc1[nH]cc(Br)c(=O)c1-c1ccc(Oc2ccc(OC(F)(F)F)cc2)cc1 | 4.41 |
| COc1cc(C=NNc2cc(C)nc3c(OC)cccc23)cc(OC)c1OC | 3.68 |
| COc1ccc(C(=O)N2CCC3(CC2)C(=O)N(CC(=O)NCC2CCCCC2)CN3c2ccccc2)cc1 | 3.35 |
| CS(=O)(=O)CCNCc1cccc(-c2cc3c(Nc4ccc(OCc5ccccc5)cc4)ncnc3cn2)c1 | 6.71 |
| Cc1onc(-c2ccc(Cl)cc2)c1-c1ccnn1S(=O)(=O)c1ccc(Cl)cc1 | 1.91 |
| O=C(NCCN1CCCCC1)c1ccc(Nc2nccc(Nc3ccc(Oc4ccccc4)cc3)n2)cc1 | 16.6 |
| COc1ccc(C(=O)CCC(=O)N(Cc2ccc(-c3ccc(CNCc4cccnc4)cn3)cc2)C2CCN(Cc3ccccc3)CC2)cc1F | 3.53 |
| COc1ccc2nccc(NCC3(O)CCC(NCc4cc5c(cn4)OCCO5)CC3)c2n1 (stereo not given) | -2.58 |
| CC(C)(CNCc1cc(Cl)cc(Cl)c1)c1nc(-c2ccnc(N)n2)c(-c2ccc(Cl)c(O)c2)[nH]1 | 2.11 |
| Cc1cc(C)cc(-n2c(C)cc(/C=C3\SC(=Nc4ccc(Cl)cc4)NC3=O)c2C)c1 | 1.22 |

| Compound | inhibition [%] |
| --- | --- |
| COC(=O)c1cc(NC(=O)Nc2ccc(Cn3ncc(N4CCCNCC4)c(Cl)c3=O)cc2)cc(C(=O)OC)c1 | 1.92 |
| CCOc1c(CNCCCNc2cc(O)c3ccccc3n2)cc(Br)cc1OC | 6.38 |
| CCC(C)CC(=O)Nc1ccc(OC)c(S(=O)(=O)N[C@@H]2CCN(C#N)C2)c1 (stereo not given in full) | -0.94 |
| CCN1CCN(c2cc(C)c3cc(NC(=O)c4cccc(Cl)c4)ccc3n2)CC1 | 8.84 |
| C[C@H](Cc1ccc(OCCCCCOc2ccc(C[C@@H](C)NC[C@H](O)c3cccc(Cl)c3)cc2)cc1)NC[C@H](O)c1cccc(Cl)c1 | 107 |
| CC(C)c1ccc(NC(=O)c2ccc(CN3CCCN(Cc4cccc(O)c4)CC3)cc2)cc1 | 5.15 |
| CCCCC1=CC2C(=O)C(C(=O)OC)=CN=C2C=C1OCc1ccccc1 (stereo not given) | -1.77 |
| c1cc(CNCCc2ccncc2)cc(-c2ccc(-c3nc4ccccc4[nH]3)s2)c1 | -0.99 |
| OC1(c2ccccc2)CCN(Cc2cccc(-c3c[nH]c4nc(NC5CCCC5)ncc34)c2)C1 (stereo not given) | 4.81 |
| N#Cc1ccc2c(c1)CN(CCCCNC(=O)c1ccc(-c3ccccc3)cc1)CC2 | 3.99 |
| CCCc1cc(C(=O)N[C@@H](Cc2ccccc2)[C@H](O)CNC(C)(C)c2cccc(OC)c2)c(F)c(N2CCCC2=O)c1 | 9.99 |
| Cc1cc(NCCC(=O)NCCOc2ccccc2)nc(NCc2ccccc2C)n1 | 0.45 |
| Cn1nc(-c2ccc(NC(=O)Nc3cc(C(F)(F)F)ccc3F)cc2)c2cnc(NCCCCN3CCCC3)nc21 | 4.25 |
| OC(CNCc1ccccc1)c1cc(OCc2ccccc2)cc(OCc2ccccc2)c1 (stereo not given) | -0.63 |
| N#Cc1cc(C(=O)c2cc(Cl)ccc2O)cn(-c2cc(Cl)cc(Cl)c2)c1=O | 2 |
| NC1=NC(CCc2ccccc2)N(c2ccccc2)C(N)=N1 (stereo not given) | 9.31 |
| O=C(Nc1cccc(CN2CCN(C(=O)c3cccc(F)c3)CC2)c1)c1ccco1 | 0.61 |
| O=C(Nc1ccc2ccccc2c1)N(CCCn1ccnc1)Cc1csc(-c2ccc(CNCc3ccccc3)cc2)n1 | 1.63 |
| COc1cc2nc(N3CCC(CNC(=O)c4cc5ccccc5s4)CC3)nc(N)c2cc1OC | 10.4 |
| O=C(Nc1ccc(I)cc1)Nc1ccc(Cn2ncc(N3CCCNCC3)c(Cl)c2=O)cc1 | 0.24 |
